Screens: PubChem BioAssay, University of Kansas High Throughput Screening Laboratory
Pf apPOL inh: Pf-apPOL DNA polymerase inhibition; AID 1794808; Recombinant Pf-apPOL, molecular beacon fluorescence, 1.5 h; 210,000 tested, 0.25% active; inhibition, % at 10 µM
mHTT-CaM PPI inh: mHTT-calmodulin interaction abrogation. inhibition, % at 15 µM. P42858. AlphaScreen His-mHTT/GST-CaM binding, luminescence. 190,000 tested, 3.6% active;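 note: 0% = both proteins with DMSO and 100% = one protein alone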
Numbers without * were called inactive; / = no result shown; ! = not active in a repeat. Shown is part of a subset that was picked to be rich in hits. Cut-off read from the data, not from the text of the source: active = inhibition above about 50%; inactive = the rest.

SMILES | Pf apPOL inh | mHTT-CaM PPI inh
C1CCC(C2CCCNC2)CC1 (stereo not drawn) | -4.9 | -0.2
Cc1cc(Br)c(S(=O)(=O)N2CCN(c3ccccc3)CC2)cc1C | -8.3 | -2.5
COc1cc(/C=C(\C#N)c2nc3ccc(C)cc3[nH]2)ccc1OCC(=O)O | -1.7 | 11.2
COc1cccc(-c2csc(Nc3cc(C)ccn3)n2)c1 | -4.1 | 32.0
O=C(NC1CC1)c1cccc(Cn2cncn2)c1 | -0.8 | -5.5
CC(C)CC(NC(=O)CC12CC3CC(CC(C3)C1)C2)C(=O)N1CCOCC1 (stereo not drawn) | -3.1 | 9.1
COc1ccc(NC(=O)c2nnn(CC(=O)Nc3ccc(C)cc3C)c2N)c(OC)c1 | -3.8 | 24.4
O=C(Cc1nc(-c2ccccc2)n[nH]1)Nc1ccccc1 | -4.6 | -1.6
COc1ccc(CNC(=O)Cn2nc(C(F)(F)F)c(Cl)c2C)cc1 | 1.2 | -6.0
COc1ccc(NC2(c3ccc(Cl)cc3)C(=O)c3ccccc3C2=O)cc1 | -3.3 | 100.3*
O=C(CCC(=O)N1CC2CCCN2c2ccccc21)NCCc1ccccc1Cl (stereo not drawn) | -3.1 | 53.5*
Nc1noc(Cc2c(Cl)cccc2Cl)n1 | -0.9 | /
Cc1ccc(C(=O)N2CCc3cn(C)c4cccc(c34)C2)cc1C | -2.7 | 79.0*
COc1ccccc1CNC1=NCCCNC12CCCCC2 | 3.1 | -4.1
COc1ccc(S(=O)(=O)N2CCN(Cc3ccc4c(c3)OCO4)CC2)cc1OC | -2.4 | 6.1
Cc1cc(Cl)ccc1OCC(=O)Nc1c(F)c(F)c(F)c(F)c1F | -3.4 | -7.1
CC(C)NC(=O)c1nc2ccccn2c1-c1ccccc1 | -4.3 | -5.3
COc1ccc(C2Nc3c(cccc3C(F)(F)F)C3C=CCC32)cc1[N+](=O)[O-] (stereo not drawn) | -8.6 | 38.0
Cc1ccsc1CCNS(=O)(=O)c1ccc2[nH]c3c(c2c1)CCCC3 | -0.8 | 61.5*
COc1ccc(/C=C(\C#N)c2nc3ccc(C)cc3[nH]2)cc1 | -13.6 | 3.5
CN1CCN(C(=O)C2CC=CCC2C(=O)O)CC1 (stereo not drawn) | -4.2 | 1.0
CC1=NN(c2ccccc2)C(=O)/C1=C/c1ccc([N+](=O)[O-])cc1 | -3.4 | 33.0
Cc1ccc(CNc2ccc3c(c2)ncn3C)cc1 | -6.7 | 25.0
Cc1cc(C)c(-n2c(O)c(C=C3C=Nc4ccccc43)c(=O)[nH]c2=O)c(C)c1 | 1.6 | 100.0*
CCCCC(=O)NC(c1ccc(Cl)cc1)c1ccc2cccnc2c1O (stereo not drawn) | 0.8 | 17.0
SMILES | Pf apPOL inh | mHTT-CaM PPI inh
CN(C)c1ccc(-c2noc(-c3ccc(Br)cc3)n2)cc1 | -0.6 | 78.6*
CCN(CC)C(=O)Oc1c(I)cc(Cl)c2cccnc12 | -9.0 | -1.1
COc1ccc(CNC(=O)Cn2nc3c(c2NC(=O)Cc2cccs2)CSC3)cc1 | 42.0 | 66.3*
CC1CCC(NC(=O)C2c3ccccc3C(=O)N2Cc2ccc(F)cc2)CC1 (stereo not drawn) | -5.7 | 52.0*
COc1ccc(C)cc1NC(=O)C1CCCN(C(=O)c2cc(C)cc(C)c2)C1 (stereo not drawn) | -0.2 | -0.5
c1ccc(Cn2cnnc2C2CCCN(Cc3ccccn3)C2)cc1 (stereo not drawn) | -26.5 | 93.5*
CCCc1cc(C(=O)N2CCCC2c2cc(C(C)C)on2)no1 (stereo not drawn) | -0.8 | -8.0
O=[N+]([O-])c1ccc(/C=C/S(=O)(=O)N2C=Cc3ccccc3C2c2c[nH]c3ccccc23)cc1 (stereo not drawn) | 1.9 | 57.0*
CC(=O)Nc1nc(C)c(-c2csc(Nc3ccc(N(C)C)cc3)n2)s1 | -3.9 | 95.9*
O=C1/C(=C/c2ccc([N+](=O)[O-])cc2)C=C(c2ccccc2)N1c1ccc(O)cc1 | 1.5 | 59.0*
O=C(NCCCN1CCCC1)c1cc2c(=O)oc3ccccc3c2s1 | -1.6 | 10.0
Cc1cc(C2CCCN2C(=O)CC2CCCC2)on1 (stereo not drawn) | -3.0 | 2.0
COc1ccc(CNC(=O)c2cnn3c(C)c(Cc4cccc(Cl)c4)c(C)nc23)cc1 | -6.2 | 5.0
COc1nccnc1N1CCC(N(C)C(=O)c2cnccn2)C1 (stereo not drawn) | -0.8 | 2.5
Cc1ccc(NC2(c3ccccc3)C(=O)c3ccccc3C2=O)cc1 | -8.4 | 46.4
Cc1ccc(C(=O)N/C(=C/c2ccco2)C(=O)NCCc2ccccn2)cc1C | -3.0 | 11.0
CN1C(=O)C(=Nc2sc3c(c2C#N)CCCC3)c2ccccc21 | 2.1 | 4.0
CCOc1cccc2c1OC(c1cc(OC)ccc1OC)N1N=C(c3ccco3)CC21 (stereo not drawn) | -20.1 | 8.0
COCCC1CCN(C(=O)c2ccc(C(F)(F)F)cc2)CC1 | -2.6 | 2.7
CCN(CC)CCC(c1ccc(N(C)C)cc1)c1c(O)cc(OC)cc1OC (stereo not drawn) | -5.9 | 69.6*
CCNc1nc2ccccn2c(=O)c1/C=C1\SC(=O)N(CC)C1=O | -7.8 | 1.0
COc1ccc(NC2=C(N(C)C)C(=O)c3ccccc3C2=O)cc1 | -4.8 | 62.6*
CN(C(=O)Cc1c[nH]c2ccccc12)C(C(=O)Nc1ccc2c(c1)OCCO2)c1ccccc1 (stereo not drawn) | -3.1 | 42.0
Cc1ccc(NS(=O)(=O)c2cc3n(c2)CCCNC3=O)c(Cl)c1 | 11.0 | 1.5
CCCNC(=O)c1cc(C)nc2ccc(F)cc12 | -0.7 | 100.1*
SMILES | Pf apPOL inh | mHTT-CaM PPI inh
COc1cccc(N2C(=O)NC3CC2(C)Oc2ccc(Cl)cc23)c1 (stereo not drawn) | 15.1 | 31.0
COc1cc(C)c(C)cc1S(=O)(=O)NCCCc1ccc(N(C)C)cc1 | -7.6 | 56.8*
O=c1[nH]n(-c2ccc(F)cc2Br)c(=O)c2ccccc12 | 7.4 | -3.0
O=S(=O)(Nc1ccccc1)c1ccc2[nH]c3c(c2c1)CCCCC3 | -6.1 | 99.7*
CCN(CCNC(=O)c1ccc2c(c1)NC(=O)C(N1CCOCC1)S2)c1ccccc1 (stereo not drawn) | -18.4 | 12.0
CCN(CCNC(=O)c1ccc2[nH]c3c(c2c1)CN(C(C)=O)CC3)c1ccccc1 | -3.9 | 67.6*
CCn1cc(CN2CCC(C(=O)NCC3CCCO3)CC2)c2cc(Cl)ccc21 (stereo not drawn) | -3.4 | 10.2
O=C1NC(=O)N(c2cccc(Cl)c2)C(=O)/C1=C/c1ccc(N2CCCCC2)o1 | -2.0 | 25.0
CC(=O)Nc1ccc(-c2nc3ccc(NC(C)=O)cc3[nH]2)cc1 | 81.4* | 0.8
Cc1cc(C)c2c(c1)[nH]c1nnc(SCC(=O)NCc3ccccc3)nc12 | -4.2 | 8.0
Cc1cc(F)ccc1NC(=O)C1CCN(c2cc(N3CCCC3)ncn2)CC1 | -3.5 | -1.4
CCCC(=O)NC(c1ccco1)c1cc([N+](=O)[O-])c2cccnc2c1O (stereo not drawn) | 4.9 | 100.0*
O=c1[nH]c(CN2CCOCC2)nc2ccccc12 | -18.1 | /
CC(=O)Nc1ccc2c(c1)C1C=CCC1C(c1ccccc1[N+](=O)[O-])N2 (stereo not drawn) | 6.5 | 64.6*
NC(N)=Nc1nc(-c2ccc(O)c(O)c2)cs1 | -6.5 | 61.0*
Fc1ccc(C2Oc3ccccc3C3=C2C(c2cccs2)n2ncnc2N3)cc1 (stereo not drawn) | -3.1 | 61.0*
